# Source: PubChem BioAssay AID449762 (Southern Research Specialized Biocontainment Screening …, 2010)
# The campaign covered roughly 330,000 compounds. About 1,900 (0.58%) were called active. Not shown: some 4% with an inconclusive outcome. A selection follows. Measured potencies and affinities stand elsewhere. Unmarked numbers belong to inactive results. Cut-off read from the data, not from the text of the source: inconclusive = inhibition above about 70% without an active follow-up result; inactive = below that.
# Experiment: M. tuberculosis growth inhibition, HTS (AID 449762);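 note: bacterial growth assessed after seven days of incubation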
# Details: M. tuberculosis H37Rv growth inhibition, 7H9 media; at 25 µM; hits give high values
row,SMILES,inhibition [%]
1,C[C@H](CO)N1C[C@H](C)[C@@H](CN(C)C(=O)NC2CCCCC2)Oc2ccc(NC(=O)Cn3cnnn3)cc2C1=O,4.07
2,Cc1c(C)c(C)c(CN2CCCC2)c(C)c1C,2.65
3,CNC(=O)c1ccc(NC(=O)CCc2c(C)noc2C)cc1,-12.4
4,CC[C@@]12C(=O)N(c3cccc(F)c3)C(=O)N1[C@H](c1ccc(F)cc1)[C@@H]1C(=O)N(C3CCCCC3)C(=O)[C@@H]12,0.17
5,CC(=O)Nc1ccc(N2C(C(C)=O)=NN(c3ccccc3)C2c2cccs2)cc1 (centres undefined),1.3
6,CC(=O)C1=NN(c2ccccc2)C(c2cccs2)N1c1ccccc1 (centres undefined),-3.16
7,CC(=O)OCC1=C(C(=O)O)N2C(=O)C(NC(=O)C(C)Cn3cc(Cl)cn3)C2SC1 (centres undefined),-1.4
8,CCCSc1nsc(SCCC)c1C#N,-0.55
9,CN(Cc1ccccc1)C(=O)Cn1c(=O)oc2cc(S(=O)(=O)N3CCCC3)ccc21,-1.71
10,COc1cc(C2C(C(=O)C(C)(C)C)=C(O)C(=O)N2Cc2ccccc2)ccc1O (centres undefined),1.41
11,COc1cccc(NC(=O)c2oc3ccc(S(=O)(=O)N4CCOCC4)cc3c2C)c1,58
12,Cc1ccc(NC(=O)c2oc3ccc(S(=O)(=O)N4CCOCC4)cc3c2C)cc1C,-7.43
13,O=C(O/N=C1/CCCc2occc21)c1ccccc1,6.31
14,CCCn1c(S(=O)(=O)O)nc2ccccc21,5.54
15,COc1cc2c(cc1OC)C(C)N(S(=O)(=O)c1cccs1)CC2 (centres undefined),-12.1
16,O=C(NC1CCCC1)C(c1ccncc1)N(CCCN1CCOCC1)C(=O)c1ccc(-c2ccccc2)[nH]1 (centres undefined),3.89
17,O=C(NC1CCCCC1)C(c1ccc(F)cc1)N(CCN1CCOCC1)C(=O)c1ccc(-c2ccccc2)[nH]1 (centres undefined),42.3
18,CCC(COC(=O)Nc1ccccc1)NC(=O)OC(C)C (centres undefined),-6.07
19,COc1cccc(Cn2cnc3c(NS(=O)(=O)c4cc(Cl)ccc4Cl)c(C)c(C)cc32)c1,0.44
20,NS(=O)(=O)c1ccc(Nc2nc(-c3ccc4ccccc4c3)cs2)cc1,1.78
21,Oc1ccc(Nc2nc(-c3ccc(O)cc3)cs2)cc1,4.52
22,CSc1ccccc1NC(=O)Cn1nnc(-c2ccc(S(C)(=O)=O)cc2)n1,-2.14
23,NC(=O)C1CCN(Cc2nc(-c3ccccc3)no2)CC1,-14.2
24,O=c1c2ccccc2cnn1Cc1n[nH]c(=S)n1-c1ccc(F)cc1,4.78

row,SMILES,inhibition [%]
1,CCOC(=O)N/N=C\c1ccc([N+](=O)[O-])o1,-1.58
2,CCOC(=O)N/N=C(\C)c1ccc(C)o1,-1.85
3,CC(C)NC(=O)N(O)C1N(Cc2ccc3c(c2)OCO3)C(=S)SC1(C)C (centres undefined),3.94
4,CCCc1cc(C(=O)OC)c(NC(=O)CCCC(=O)O)s1,0.02
5,Cc1nn(CC(=O)NCCCc2ccccc2)c(=O)c2cc3occc3n12,3.16
6,COc1cccc(NC(=O)CN(C)C(=O)CNC(=O)c2ccc(Oc3ccccc3)cc2)c1,7.98
7,Cc1c(Cl)cccc1NC(=S)N1CCN(C(=O)c2ccco2)CC1,-0.43
8,Cc1ccc(N2C(=O)C(CN(C)C)C2c2ccccc2)cc1 (centres undefined),-6.05
9,COc1ccc(N2C(=O)C(F)(F)C2c2ccc(C)cc2)cc1OC (centres undefined),60.7
10,CC1=NN(C(=O)c2c(Br)c(C)nn2C)C(O)(C(F)(F)F)C1 (centres undefined),0.52
11,C#CCSc1nc2ccccc2n1C(=O)c1ccc(S(=O)(=O)N2CCCCC2)cc1,-2.86
12,COC(=O)C1=C(c2ccc(S(C)(=O)=O)cc2)C[C@@H]2CC[C@H]1N2C(=O)N1CCCCC1,3.7
13,Cc1c(C(=O)NCc2ccccn2)oc2c(Cl)cccc12,-3.71
14,Cc1c(Cl)cccc1NC(=O)NCc1ccccn1,-11.4
15,CCC1CCCCN1CCCNC(=O)Cn1nc(C)n2nc(-c3ccccc3)cc2c1=O (centres undefined),1.58
16,CCSc1nnc(CCNS(=O)(=O)c2ccc(C(C)=O)cc2)n1C,0.26
17,S=C(Nc1cc(Cl)cc(Cl)c1)N1CCCC1,0.04
18,Cc1cc2c(ncn2Cc2ccccc2)c(N)c1C,2.7
19,CCCn1cnc2c(N)c(C)c(C)cc21,-11.4
20,O=C(NNC(=O)C1CCN(c2ncccn2)CC1)c1ccc(F)cc1,0.94
21,CC(=O)OC1N=C(c2ccccc2Cl)c2cc(Br)ccc2N(C)C1=O (centres undefined),-6.48
22,N#C/C(=C/c1ccc(Br)s1)C(=O)NCCc1c[nH]c2ccccc12,3.76
23,N#C/C(=C/c1ccc(N2CCCCC2)o1)C(=O)NCCc1c[nH]c2ccccc12,-3.85
24,CCN1CCc2nc(NC(=O)Cc3ccc4c(c3)OCCO4)sc2C1,-17.6

row,SMILES,inhibition [%]
1,CC(C)NC(=O)CCCN1C(=O)c2ccccc2Sc2ncccc21,1.48
2,O=C(O)c1cc(-c2ccncc2)nc2ccc(S(=O)(=O)N3CCOCC3)cc12,3.61
3,O=C(NC(=S)Nc1ccc(N2CCOCC2)c(Cl)c1)c1cccs1,3.13
4,O=C(Nc1ccc(N2CCCC2)c(Cl)c1)c1cccs1,7.74
5,COc1ccc2c(c1)[C@H]1[C@H](CO2)[C@H](c2ccccc2)[C@]2(C)C(=O)Nc3ccc(C)cc3C(=O)N12,1.01
6,COc1ccc2c(c1)C(=O)N1[C@H]3c4cc(OC)ccc4OC[C@@H]3[C@H](c3ccccc3)[C@]1(C)C(=O)N2,1.44
7,O=c1c2cccc3c2c(nn1-c1ccccc1)-c1ccccc1-3,-2.02
8,COc1cccc(NC(=O)CN(C)C(=O)c2c(C)nn(CC(C)C)c2Cl)c1,-7.79
9,O=C(COc1ccc(Cl)cc1)OCc1csc(Nc2ccccc2)n1,4.58
10,O=C(COc1ccccc1)OCc1csc(Nc2ccccc2)n1,11.3
11,CC1CCCC(NC(=O)COC(=O)c2ccc(Br)o2)C1C (centres undefined),10.4
12,COCCN(C(=O)c1cc(-c2ccncc2)nc2ccccc12)c1c(N)n(CC(C)C)c(=O)[nH]c1=O,-4.69
13,C=C(C)C1Cc2c(C)nn(-c3cccc4ccccc34)c2C1 (centres undefined),40.9
14,C=C(C)C1Cc2c(C)nn(-c3ccccc3)c2C1 (centres undefined),5.29
15,CC(c1ccccc1)N1C(=O)C2C3C=CC(C4CC34)C2C1=O (centres undefined),0.61
16,Cc1cc(C2=NNC(=NC3CC3)SC2)c(C)n1Cc1ccco1,63.5
17,CCN=C1NN=C(c2cc(C)n(Cc3ccco3)c2C)CS1,-1.01
18,CCCCn1c(CN2CCN(c3cccc(Cl)c3)CC2)nc2c1c(=O)[nH]c(=O)n2C,62.7
19,CC1CCCN(C2(O)C(=O)Nc3ccc(Br)cc32)C1 (centres undefined),5.15
20,COCCN(C(=O)COC(=O)c1cc2ccccc2cc1OC)c1c(N)n(Cc2ccccc2)c(=O)[nH]c1=O,-2.06
21,COc1ccccc1OCC(=O)Nc1ccc(C(N)=O)cc1,-3.41
22,CC(=Nc1cccc(O)c1)c1sc2ccccc2c1O,11.9
23,CCCn1nc(C(=O)Nc2ccc(S(=O)(=O)Nc3nccs3)cc2)c2ccccc2c1=O,8.73
24,O=C(Nc1ccccc1F)Nc1ccccc1Br,4.25

row,SMILES,inhibition [%]
1,CCOc1ccc(Br)cc1/C(C)=N\NC1=NCCN1,-0.3
2,COc1ccc(Br)cc1/C(C)=N/NC1=NCCN1,1.92
3,CC(C)OCCCN1CC(=O)N2C(c3cccc([N+](=O)[O-])c3)c3[nH]c4ccccc4c3C[C@H]2C1=O (some centres undefined),19.4
4,CCc1cc(-c2nc(N)ncc2-c2ccc(Br)cc2)c(O)cc1OC,14.9
5,CCCc1cc(-c2nc(N)ncc2-c2csc(C)n2)c(O)cc1OC,-5.66
6,CC(C)C(=O)Nc1nc2ccc(S(C)(=O)=O)cc2s1,4.62
7,O=C(O)c1ccc(-n2c(-c3ccccc3)n[nH]c2=S)cc1,-4.35
8,Cc1ccccc1CN1CCN(Cc2ccccc2)CC1,-6.4
9,CCN1CCN(Cc2ccccc2C)CC1,-5.92
10,CCOC(=O)Cc1csc(SCc2nc3ccccc3c(=O)[nH]2)n1,-2.6
11,CSC(=S)N/N=C/c1ccc(N(C)C)cc1,3.05
12,CSC(=S)N/N=C/c1ccc(Br)cc1,57.5
13,COc1ccccc1N(O)C1CC(=O)N(c2ccc(F)cc2)C1=O (centres undefined),10.9
14,COc1ccccc1N1C(=O)CC(N(O)c2ccccc2)C1=O (centres undefined),7.06
15,S=C(N/N=C/c1ccc(Cl)cc1)N1CCOCC1,10.7
16,Cc1ccc(/C=N/NC(=S)N2CCOCC2)cc1,-4.55
17,N#Cc1c(N)nc(Sc2ccc(Cl)cc2)c(C#N)c1-c1ccccc1Cl,7.13
18,O=C(O)CCCNS(=O)(=O)Cc1ccccc1,2.38
19,COc1cc(OC)nc(Oc2ccccc2C(=O)Oc2ccc(C)cc2)n1,-5.69
20,COc1cc(OC)nc(Oc2ccccc2C(=O)Oc2ccccc2Cl)n1,3.91
21,O=C(NCc1ccccc1)N1CCC(CO)(Cc2cccc(F)c2)CC1,1.55
22,CC(=O)c1sc(NC(=O)c2c(F)cccc2F)nc1-c1ccccc1,3.31
